PubChem BioAssay AID1159580 (chemical genetic matrix, 2015)
Among all 5,500 compounds or so, about 2,000 (36%) were called active. Inconclusive results (about 18%) are left out. Cut-off read from the data, not from the text of the source: active = normalized growth mostly below about 0.91 (no sharp cut-off); inconclusive = no clear call, values can overlap the other calls; inactive = mostly above about 0.92. Some of the results follow.

Experiment: chemical genetic growth profiling, strain panel (AID 1159580);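 note: tested at 20 µM; growth read once vehicle control cultures reached saturation at 30 °C; 1 = growth at the plate median or of vehicle wells; lower values mean less growth of the strain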
Conditions: S. cerevisiae deletion strains, growth OD

Measured: normalized growth

c1ccc2sc(C3(N4CCCCC4)CCCCC3)cc2c1
inactive: locus YAL013W, strain DEP1, active compounds read low 0.964 | locus YAL040C, strain CLN3, active compounds read low 1.01 | locus YCL061C, strain MRC1 (second series), active compounds read low 0.995 | locus YDR150W, strain NUM1, active compounds read low 1 | locus YDR363W, strain ESC2, active compounds read low 0.937 | locus YER002W, strain NOP16, active compounds read low 1.01 | locus YGR078C, strain PAC10, active compounds read low 0.983 | locus YGR229C, strain SMI1, active compounds read low 0.93 | locus YMR263W, strain SAP30, active compounds read low 1 | locus YMR307W, strain GAS1, active compounds read low 0.976 | locus YNL128W, strain TEP1, active compounds read low 0.988 | locus YNL153C, strain GIM3, active compounds read low 1.01 | locus YNL175C, strain NOP13, active compounds read low 1.03 | locus YNL197C, strain WHI3, active compounds read low 0.986 | locus YNL224C, strain SQS1, active compounds read low 1 | locus YOR083W, strain WHI5 (second series), active compounds read low 1.04 | locus YPL055C, strain LGE1, active compounds read low 0.907
